{"source": "PubChem BioAssay AID488908", "about": "(National Center for Advancing Translational Sciences (NCATS), 2010)", "note": "Results filed as inconclusive are left out. Active and inactive are the calls of the source. Calls follow the shape of the dose curve; as a rule, active = well fitted inhibition curve with a large enough effect; inconclusive = small, poorly fitted or top-dose-only effect; inactive = flat fitted curve, though single readings scatter.", "data": [{"assay": "Secondary Assay for lipid storage modulators: Cytotoxcity for probe SAR", "conditions": "Drosophila S3 cells viability, CellTiter-Glo luminescence, 24 h, with oleic acid added (1 µL, 400 µM); series mostly up to 46.1 µM; activity change, negative = cytotoxicity: at the top concentration", "how_it_was_run": "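Drosophila S3 embryonic cells, 5,000/well, exposed to compound at several concentrations with 400 uM oleic acid stock added, 24 h at 24 degrees C; viability by CellTiter-Glo luminescence.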", "values": [{"smiles": "O=C(NC1CCCc2c1cnn2-c1ccc(F)cc1F)c1ccc(C2(C(F)(F)F)N=N2)cc1", "note": "(stereo not drawn)", "Potency": "3.97 µM (active)"}, {"smiles": "CCOc1ccc(CCNC(=O)c2cc3ccccc3n2C)cc1OCC", "activity change, negative = cytotoxicity": "-28.9% (inactive)"}, {"smiles": "O=C(NC1CCCc2c1cnn2-c1ccc(F)cc1F)c1ccc(C(=O)c2ccccc2)cc1", "note": "(stereo not drawn)", "Potency": "11.2 µM (active)"}, {"smiles": "O=C(NCCc1ccc2c(c1)OCO2)c1cc2sccc2[nH]1", "activity change, negative = cytotoxicity": "-4.89% [at 30.7 µM] (inactive)"}, {"smiles": "Cc1ccc(NC(=O)c2ccc(CN3CCN(C)CC3)cc2)cc1Nc1nc(-c2cccnc2)cs1", "activity change, negative = cytotoxicity": "-27.6% (inactive)"}, {"smiles": "Cc1cn(-c2cc(NC(=O)c3ccc(C)c(Nc4nccc(-c5cccnc5)n4)c3)cc(C(F)(F)F)c2)cn1", "activity change, negative = cytotoxicity": "-26% (inactive)"}, {"smiles": "COc1ccc(-c2cnc(SCC(=O)Nc3nc(C)cs3)n2Cc2ccco2)cc1", "activity change, negative = cytotoxicity": "-20.5% [at 30.7 µM] (inactive)"}, {"smiles": "COc1ccc(-c2csc(NC(=O)CSc3nnc(Nc4ccccc4)s3)n2)cc1", "activity change, negative = cytotoxicity": "-28.8% (inactive)"}, {"smiles": "COc1ccc(Cl)cc1NC(=S)N1CCN(c2ccccc2)CC1", "activity change, negative = cytotoxicity": "-3.23% (inactive)"}, {"smiles": "CN(C)Cc1ccc(-c2nc3cccc4c3n2CCNC4=O)cc1", "activity change, negative = cytotoxicity": "-2.69% (inactive)"}, {"smiles": "CCOC(=O)C1CCN(C(=O)C2(NC(=O)Nc3ccc(F)cc3F)CCCCC2)CC1", "activity change, negative = cytotoxicity": "-18.3% (inactive)"}, {"smiles": "O=C(NC1CCCc2c1cnn2-c1ccc(F)cc1F)C1CCCCC1", "note": "(stereo not drawn)", "Potency": "0.791 µM (active)"}, {"smiles": "CC(C)(C)OC(=O)NC1CCCc2c1cnn2-c1ccc(F)cc1F", "note": "(stereo not drawn)", "Potency": "9.96 µM (active)"}, {"smiles": "O=C(Cc1cccs1)Nc1nc(-c2ccc(F)cc2)cs1", "activity change, negative = cytotoxicity": "-25.4% (inactive)"}, {"smiles": "O=C(Nc1cccc2c1cnn2-c1ccc(F)cc1)c1ccccn1", "Potency": "0.888 µM (active)"}, {"smiles": "O=C(NC1CCCc2c1cnn2-c1ccc(F)cc1F)c1cccc(=O)[nH]1", "note": "(stereo not drawn)", "Potency": "2.81 µM (active)"}, {"smiles": "CCOc1ccc(CCNC(C)=O)cc1OCC", "activity change, negative = cytotoxicity": "-2.17% (inactive)"}, {"smiles": "CCOC(=O)C1CCN(C(=O)CNC(=O)Nc2ccccc2Cl)CC1", "activity change, negative = cytotoxicity": "2.28% (inactive)"}, {"smiles": "O=C(CSc1nnc(NCc2ccccc2)s1)Nc1nc(-c2ccc(F)c(F)c2)cs1", "activity change, negative = cytotoxicity": "-24.2% (inactive)"}, {"smiles": "CCOc1ccc(CCNC(=O)C2COc3ccccc3O2)cc1OCC", "note": "(stereo not drawn)", "activity change, negative = cytotoxicity": "-20.3% (inactive)"}, {"smiles": "Cc1ccc(-c2cnc(SCC(=O)Nc3nccs3)n2Cc2ccco2)cc1", "activity change, negative = cytotoxicity": "-13.1% (inactive)"}, {"smiles": "CCOC(=O)C1CCN(C(=O)C2(NC(=O)Nc3ccccc3Cl)CC2)CC1", "activity change, negative = cytotoxicity": "-6.16% (inactive)"}, {"smiles": "CCOC(=O)C1CCN(C(=O)C2(NC(=O)Nc3ccccc3Cl)CCC2)CC1", "activity change, negative = cytotoxicity": "-4.57% (inactive)"}, {"smiles": "O=C(NC1CCCc2c1cnn2-c1ccc(F)cc1F)c1ccsc1", "note": "(stereo not drawn)", "Potency": "3.97 µM (active)"}, {"smiles": "O=C(Nc1cccc2nn(-c3ccc(F)cc3)cc12)c1ccccn1", "Potency": "12.5 µM (active)"}, {"smiles": "Cc1ccc(CC(=O)Nc2nc(-c3cccs3)cs2)cc1", "activity change, negative = cytotoxicity": "-7.37% (inactive)"}, {"smiles": "COc1nc(-c2ccc3c(c2)OCO3)n(-c2ccc(NC(=O)CSc3ccccc3)cc2)n1", "activity change, negative = cytotoxicity": "-7.25% (inactive)"}, {"smiles": "CCOc1ccc(CCNC(=O)c2cc3sc(Cl)cc3n2CC)cc1OCC", "activity change, negative = cytotoxicity": "-22.5% (inactive)"}]}]}
